Measurements published in PubChem BioAssay AID1159580 (chemical genetic matrix, 2015).
Several values for one entry are separate records, joined by “and”; a condition that tells them apart may be missing. Identical values can stand only once. Out of some 5,500 compounds screened, about 2,000 (36%) were called active. Roughly 18% stayed inconclusive and do not appear here. No stated cut-off is given here; in the data, active means normalized growth mostly below about 0.91 (no sharp cut-off); inconclusive means no clear call, values can overlap the other calls; inactive means mostly above about 0.92. This is one part of the list.

Experiment: chemical genetic growth profiling, strain panel (AID 1159580);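 further: tested at 20 µM; growth read once vehicle control cultures reached saturation at 30 °C; 1 = growth at the plate median or of vehicle wells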
Details: S. cerevisiae deletion strains, growth OD

Measured: normalized growth

C[C@]12CCC(=O)C=C1CCC1C2[C@@H](O)C[C@@]2(C)C1CC[C@]2(O)C(=O)COC(=O)CCC(=O)O (stereo not given in full)
inactive: locus YAL021C, strain ccr4, stronger effect = lower value 1.02 | locus YAL026C, strain drs2, stronger effect = lower value 1.01 | locus YAL030W, strain snc1, stronger effect = lower value 1.01 | locus YBL061C, strain skt5, stronger effect = lower value 1.02 | locus YBR009C, strain hhf1, stronger effect = lower value 1 | locus YBR021W, strain FUR4, stronger effect = lower value 1.01 | locus YBR023C, strain chs3, stronger effect = lower value 1.02 | locus YBR171W, strain sec66, stronger effect = lower value 1.02 | locus YBR229C, strain ROT2, stronger effect = lower value 1.01 | locus YBR231C, strain swc5, stronger effect = lower value 1.02 | locus YBR279W, strain paf1, stronger effect = lower value 1 | locus YCL011C, strain gbp2, stronger effect = lower value 1.01 | locus YCL016C, strain dcc1, stronger effect = lower value 0.993 | locus YCL029C, strain bik1, stronger effect = lower value 0.999 | locus YCL061C, strain MRC1, stronger effect = lower value 1.02 | locus YCL069W, strain vba3, stronger effect = lower value 1.01 | locus YCR088W, strain abp1, stronger effect = lower value 1.01 | locus YDL005C, strain med2, stronger effect = lower value 1.02 | locus YDL035C, strain GPR1, stronger effect = lower value 1.01 | locus YDL040C, strain nat1, stronger effect = lower value 1.01 | locus YDL074C, strain BRE1, stronger effect = lower value 1.01 | locus YDL101C, strain DUN1, stronger effect = lower value 1 | locus YDL185W, strain tfp1, stronger effect = lower value 1 | locus YDL192W, strain arf1, stronger effect = lower value 1.01 | locus YDR001C, strain nth1, stronger effect = lower value 1.02 | locus YDR069C, strain doa4, stronger effect = lower value 1.02 | locus YDR101C, strain arx1, stronger effect = lower value 1.01 | locus YDR137W, strain rgp1, stronger effect = lower value 1.02 | locus YDR150W, strain NUM1, stronger effect = lower value 1.01 | locus YDR159W, strain sac3, stronger effect = lower value 1.03 | locus YDR162C, strain NBP2, stronger effect = lower value 1.01 | locus YDR195W, strain ref2 0.997 | locus YDR297W, strain sur2, stronger effect = lower value 1.02 | locus YDR318W, strain mcm21, stronger effect = lower value 0.995 | locus YDR334W, strain swr1, stronger effect = lower value 1.01 | locus YDR335W, strain msn5, stronger effect = lower value 1.01 | locus YDR388W, stronger effect = lower value 1 | locus YDR392W, strain spt3, stronger effect = lower value 0.969 | locus YDR502C, strain sam2, stronger effect = lower value 0.999 | locus YEL003W, strain gim4, stronger effect = lower value 1.03 | locus YEL037C, strain rad23, stronger effect = lower value 1.01 | locus YEL061C, strain CIN8 (second series), stronger effect = lower value 1.03 | locus YEL061C, strain CIN8, stronger effect = lower value 1.01 | locus YER015W, strain faa2, stronger effect = lower value 0.998 | locus YER016W, strain bim1, stronger effect = lower value 1.01 | locus YER110C, stronger effect = lower value 1.01 | locus YER111C, strain swi4, stronger effect = lower value 1.02 | locus YER155C, strain BEM2 (second series), stronger effect = lower value 1.03 | locus YER155C, strain BEM2, stronger effect = lower value 0.997 | locus YER167W, strain BCK2, stronger effect = lower value 1.01 | locus YFR010W, strain ubp6, stronger effect = lower value 1.02 | locus YGL078C, strain dbp3, stronger effect = lower value 0.996 | locus YGL086W, strain mad1, stronger effect = lower value 0.999 | locus YGL167C, strain pmr1, stronger effect = lower value 1.03 | locus YGL173C, strain kem1, stronger effect = lower value 1.02 | locus YGL227W, strain vid30, stronger effect = lower value 1.01 | locus YGL240W, strain doc1, stronger effect = lower value 1.02 | locus YGL248W, strain PDE1, stronger effect = lower value 1 | locus YGL253W, strain hxk2, stronger effect = lower value 0.99 | locus YGR078C, strain PAC10, stronger effect = lower value 1.01 | locus YGR135W, strain pre9, stronger effect = lower value 0.989 | locus YGR252W, strain gcn5, stronger effect = lower value 0.943 | locus YHR013C, strain ard1, stronger effect = lower value 1.02 | locus YHR027C, strain rpn1, stronger effect = lower value 1.02 | locus YHR030C, strain SLT2, stronger effect = lower value 1.01 and 0.974 | locus YHR079C, strain IRE1 (second series), stronger effect = lower value 1 | locus YHR079C, strain IRE1, stronger effect = lower value 0.976 | locus YHR094C, strain hxt1, stronger effect = lower value 0.993 | locus YHR129C, strain ARP1, stronger effect = lower value 1 | locus YHR142W, strain chs7, stronger effect = lower value 1.01 | locus YHR200W, strain rpn10, stronger effect = lower value 1.01 | locus YIL066C, strain RNR3, stronger effect = lower value 1.01 | locus YIL073C, strain SPO22, stronger effect = lower value 1.02 | locus YIL125W, strain kgd1, stronger effect = lower value 1 | locus YIR030C, strain dcg1, stronger effect = lower value 1 | locus YJL092W, strain hpr5, stronger effect = lower value 1.02 | locus YJL095W, strain BCK1 (second series), stronger effect = lower value 1.02 | locus YJL095W, strain BCK1, stronger effect = lower value 1.01 and 0.976 | locus YJL115W, strain asf1, stronger effect = lower value 1.02 | locus YJL129C, strain trk1, stronger effect = lower value 1.03 | locus YJL134W, strain LCB3, stronger effect = lower value 1.01 | locus YJL154C, strain vps35, stronger effect = lower value 1.02 | locus YJL164C, strain tpk1, stronger effect = lower value 1.02 | locus YJL166W, strain qcr8, stronger effect = lower value 1 | locus YJL168C, strain set2, stronger effect = lower value 0.996 | locus YJL187C, strain SWE1 (second series), stronger effect = lower value 1.01 | locus YJR043C, strain POL32, stronger effect = lower value 1.02 | locus YJR066W, strain TOR1, stronger effect = lower value 0.931 | locus YJR075W, strain HOC1, stronger effect = lower value 1.02 | locus YKL009W, strain mrt4, stronger effect = lower value 1.02 | locus YKL068W, stronger effect = lower value 0.998 | locus YKL085W, strain MDH1 (second series), stronger effect = lower value 0.999 | locus YKL085W, strain MDH1, stronger effect = lower value 0.999 | locus YKL160W, strain elf1, stronger effect = lower value 1.01 | locus YKR001C, strain vps1, stronger effect = lower value 1.01 | locus YKR026C, strain gcn3, stronger effect = lower value 1.02 | locus YKR091W, strain srl3, stronger effect = lower value 1 | locus YLL001W, strain dnm1, stronger effect = lower value 1.01 | locus YLL026W, stronger effect = lower value 1.01 | locus YLL041C, strain sdh2, stronger effect = lower value 1.03 | locus YLR027C, strain aat2, stronger effect = lower value 1.01 | locus YLR039C, strain RIC1, stronger effect = lower value 1.02 | locus YLR058C, strain SHM2, stronger effect = lower value 0.989 | locus YLR102C, strain apc9, stronger effect = lower value 1 | locus YLR113W, strain HOG1, stronger effect = lower value 0.977 | locus YLR221C, strain rsa3, stronger effect = lower value 1.02 | locus YLR258W, strain gsy2, stronger effect = lower value 1.01 | locus YLR262C, strain YPT6 (second series), stronger effect = lower value 1.02 | locus YLR262C, strain YPT6, stronger effect = lower value 1.06 | locus YLR268W, strain sec22, stronger effect = lower value 0.992 | locus YLR320W, strain mms22, stronger effect = lower value 0.979 | locus YLR330W, strain CHS5, stronger effect = lower value 1.01 | locus YLR342W, strain FKS1 (second series), stronger effect = lower value 0.998 | locus YLR342W, strain FKS1, stronger effect = lower value 1.01 | locus YLR357W, strain rsc2, stronger effect = lower value 0.995 | locus YLR370C, strain arc18, stronger effect = lower value 1.01 | locus YLR371W, strain rom2, stronger effect = lower value 0.996 | locus YLR384C, strain iki3, stronger effect = lower value 1.02 | locus YLR418C, strain cdc73, stronger effect = lower value 0.988 | locus YML016C, strain PPZ1, stronger effect = lower value 1 | locus YML032C, strain rad52, stronger effect = lower value 0.994 | locus YML120C, strain ndi1, stronger effect = lower value 1.02 | locus YML124C, strain tub3, stronger effect = lower value 0.994 | locus YMR058W, strain fet3, stronger effect = lower value 1.02 | locus YMR078C, strain ctf18, stronger effect = lower value 1 | locus YMR125W, strain sto1, stronger effect = lower value 1.01 | locus YMR129W, stronger effect = lower value 1.02 | locus YMR205C, strain PFK2, stronger effect = lower value 1.03 | locus YMR223W, strain ubp8, stronger effect = lower value 0.992 | locus YMR231W, strain pep5, stronger effect = lower value 1.01 | locus YMR307W, strain GAS1, stronger effect = lower value 1.04 | locus YNL067W, strain RPL9B, stronger effect = lower value 1.01 | locus YNL071W, strain lat1, stronger effect = lower value 1.01 | locus YNL183C, strain NPR1, stronger effect = lower value 0.951 | locus YNL209W, strain ssb2, stronger effect = lower value 1.01 | locus YNL233W, strain BNI4, stronger effect = lower value 1 | locus YNL248C, strain rpa49, stronger effect = lower value 1.04 | locus YNL250W, strain rad50, stronger effect = lower value 1 | locus YNL271C, strain bni1, stronger effect = lower value 1.01 | locus YNL298W, strain CLA4, stronger effect = lower value 1.01 | locus YNL307C, strain MCK1, stronger effect = lower value 1.01 | locus YNL322C, strain KRE1 (second series), stronger effect = lower value 1.02 | locus YNL322C, strain KRE1, stronger effect = lower value 1.01 | locus YNR049C, strain mso1, stronger effect = lower value 1.02 | locus YNR052C, strain pop2, stronger effect = lower value 1 | locus YOL006C, strain TOP1, stronger effect = lower value 1.01 | locus YOL012C, strain htz1 0.91 | locus YOL147C, strain pex11, stronger effect = lower value 1 | locus YOR001W, strain rrp6, stronger effect = lower value 1.02 | locus YOR061W, strain CKA2, stronger effect = lower value 1.01 | locus YOR069W, strain VPS5, stronger effect = lower value 1.01 | locus YOR070C, strain gyp1, stronger effect = lower value 1 | locus YOR080W, strain dia2, stronger effect = lower value 1.01 | locus YOR083W, strain WHI5, stronger effect = lower value 0.983 | locus YOR106W, strain vam3, stronger effect = lower value 1.04 | locus YOR136W, strain idh2, stronger effect = lower value 1.01 | locus YOR144C, strain elg1, stronger effect = lower value 1 | locus YOR184W, strain ser1, stronger effect = lower value 1.01 | locus YOR231W, strain MKK1, stronger effect = lower value 0.997 | locus YOR265W, strain rbl2, stronger effect = lower value 1.01 | locus YOR270C, strain vph1, stronger effect = lower value 0.99 | locus YOR290C, strain snf2, stronger effect = lower value 0.988 | locus YOR316C, strain cot1, stronger effect = lower value 1.01 | locus YPL051W, strain arl3, stronger effect = lower value 1 | locus YPL055C, strain LGE1, stronger effect = lower value 1.01 | locus YPL078C, strain atp4, stronger effect = lower value 1 | locus YPL106C, strain sse1, stronger effect = lower value 1 | locus YPL240C, strain hsp82, stronger effect = lower value 1 | locus YPL241C, strain CIN2, stronger effect = lower value 1.01 | locus YPL256C, strain CLN2, stronger effect = lower value 0.98 | locus YPR119W, strain clb2, stronger effect = lower value 1.01 | locus YPR141C, strain kar3, stronger effect = lower value 1.01 | locus YPR163C, strain tif3, stronger effect = lower value 1.01 | locus YPR167C, strain met16, stronger effect = lower value 1.01 | strain wtn01, stronger effect = lower value 0.996
